Active and inactive are the calls of the source. Rule for the calls: active = hit-call score of the fitted dose curve at least 0.9, where 1 is the maximum; inactive = score below 0.9.
experiment: Tanguay_ZF_120hpf_AXIS: Oregon State University Tanguay Lab 120 Hour Post-fertilization zebrafish Assay for Axial Malformation (AID 2284398)
Procedure: Tanguay_ZF_120hpf is a whole embryo, multiplexed endpoint assay using zebrafish larvae exposed for 120 hours post fertilization on a 96-well plate.Tanguay_ZF_120hpf_AXIS is one of one assay component(s) measured or calculated from the Tanguay_ZF_120hpf assay. It is designed to make measurements of zebrafish development as detected with brightfield microscopy of developing zebrafish embryos.Data from the assay component Tanguay_ZF_120hpf_AXIS was analyzed into 1 assay endpoints. This assay endpoint, Tanguay_ZF_120hpf_AXIS, was analyzed in the positive analysis fitting direction relative to DMSO as the negative control and baseline of activity. Using a type of morphology reporter, gain-of-signal activity can be used to understand changes in developmentals as they relate to the whole embryo. To generalize the intended target to other relatable targets, this assay endpoint is annotated to the zebrafish development intended target family, where the subfamily is body axis morphogenesis.
Zebrafish husbandry: Tropical 5D wild-type adult zebrafish were housed in at an approximate density of 1000 per 100 gallon tank at the Sinnhuber Aquatic Research Laboratory, Oregon State University, Corvallis, OR. Each tank was kept at standard laboratory conditions of 28C on a 14-h light/10-h dark photoperiod in fish water consisting of reverse osmosis water supplemented with a commercially available salt (Instant Ocean). Spawning funnels were placed into the tanks the night prior, and embryos were collected and staged. To increase bioavailability, the chorion was enzymatically removed using pronase (63.6mg/ml, >/= 3.5U/mg, Sigma-Aldrich: P5147) at 4 hours post fertilization (hpf) using a custom automated dechorionator.Chemical exposures: Six hpf dechorionated embryos were placed 1 embryo per well in a 96-well plate prefilled with 90 ul of EM using automated embryo placement systems (AEPS). Ten microliters of each row of dilution plate 2 was added to 2 exposure plates. The final DMSO concentration used was 0.64% (vol/vol). Thirty-two embryos were also exposed to 5uM trimethyltin chloride (positive control). Plates were sealed to prevent evaporation and foil covered to reduce light exposure and kept in a 28C incubator. Embryos were statically exposed until 120 hpf. At 24 hpf, embryos were assessed for photomotor response using a custom photomotor response analysis tool (PRAT) and for developmental toxicity endpoints (MO24: mortality at 24 hpf, DP: developmental progression, SM: spontaneous movement, and NC: notochord distortion). At 120 hpf, locomotor activity was measured using Viewpoint Zebralab and assessed for 13 endpoints. Zebrafish acquisition and analysis program (ZAAP), a custom program designed to inventory, acquire, and manage zebrafish data, was used to collect developmental endpoints as either present or absent (i.e., binary responses were recorded). If mortality occurred for an embryo (at either 24 or 120 hpf), the non-mortality endpoints were not measured.

Compound	outcome	AC50
O=C(CC(=O)C(F)(F)C(F)(F)F)C(F)(F)F	inactive	–
FC(F)(F)C(F)(F)C(F)(F)C(F)(F)C(F)(F)C(F)(F)CC1CO1 (stereo not given)	inactive	–
FC(F)(F)C(F)(F)C(F)(F)C(F)(F)C(F)(F)C(F)(F)C(F)(F)I	inactive	–
FC(F)(F)C(F)(F)C(F)(F)C(F)(F)C(F)(F)C(F)(F)C(F)(F)C(F)(F)CCS	inactive	–
FC(F)(F)C(F)(F)C(F)(F)N(C(F)(F)C(F)(F)C(F)(F)F)C(F)(F)C(F)(F)C(F)(F)F	inactive	–
C=C(C)C(=O)OCC(F)(F)C(F)(F)C(F)(F)C(F)(F)C(F)(F)C(F)(F)C(F)(F)F	inactive	–
O=S(=O)(O)C(F)(F)C(F)(F)C(F)(F)C(F)(F)C(F)(F)C(F)(F)C(F)(F)F	–	49.5 µM (active)
O=C(O)C(F)(F)C(F)(F)C(F)(F)C(F)(F)C(F)(F)C(F)(F)C(F)(F)C(F)(F)C(F)(F)C(F)F	inactive	–
C=CC(F)(F)C(F)(F)C(F)(F)C(F)(F)C(F)(F)C(F)(F)C(F)(F)C(F)(F)F	inactive	–
OCC(F)(F)C(F)(F)C(F)(F)C(F)(F)C(F)(F)C(F)F	inactive	–
OCCCC(F)(F)C(F)(F)C(F)(F)C(F)(F)C(F)(F)C(F)(F)C(F)(F)F	inactive	–
O=C(O)C(F)(F)C(F)(F)C(F)(F)C(F)(F)C(F)(F)C(F)(F)C(F)(F)C(F)(F)Cl	–	37.2 µM (active)
O=S(=O)(OCCOC(F)(F)F)C(F)(F)F	inactive	–
OCC(F)(F)C(F)(F)C(F)(F)C(F)(F)C(F)(F)C(F)(F)F	inactive	–
Cc1ccc(S(=O)(=O)OCC(F)(F)C(F)(F)C(F)(F)C(F)(F)C(F)(F)C(F)F)cc1	inactive	–
C=CC(F)(F)C(F)(F)C(F)(F)C(F)(F)C(F)(F)C(F)(F)C(F)(F)C(F)(F)C=C	inactive	–
O=C(O)C(F)(F)C(F)(F)OC(F)(F)F	inactive	–
O=C(O)C(F)(OC(F)(F)C(F)(OC(F)(F)C(F)(F)C(F)(F)F)C(F)(F)F)C(F)(F)F (stereo not given)	inactive	–
N=C(N)C(F)(F)C(F)(F)C(F)(F)C(F)(F)C(F)(F)C(F)(F)C(F)(F)F	inactive	–
O=S(=O)(OCC(F)F)C(F)(F)F	inactive	–

Compound	outcome	AC50
O=P(O)(O)OCCC(F)(F)C(F)(F)C(F)(F)C(F)(F)C(F)(F)C(F)(F)F	inactive	–
CC(C)(C)C(=O)CC(=O)C(F)(F)C(F)(F)C(F)(F)F	inactive	–
FC(F)(F)C(F)(F)C(F)(F)CI	inactive	–
FC1CC(F)(F)C(F)(F)C1(F)F (stereo not given)	inactive	–
FC(F)(F)C(F)(F)C(F)(F)C(F)(F)C(F)(F)C(F)(F)C(F)(F)C(F)(F)F	inactive	–
O=C(O)C(F)(F)C(F)(F)F	inactive	–
O=C(O)C(F)(OC(F)(F)C(F)(OC(F)(F)C(F)(OC(F)(F)C(F)(F)C(F)(F)F)C(F)(F)F)C(F)(F)F)C(F)(F)F (stereo not given)	inactive	–
C=CC(=O)OCC(F)(F)C(F)(F)C(F)(F)C(F)(F)C(F)(F)C(F)(F)C(F)(F)F	inactive	–
FC(F)(F)C(F)(F)C(F)(F)C(F)(F)C(F)(F)C(F)(F)C(F)(F)Br	inactive	–
OCCCC(F)(F)C(F)(F)C(F)(F)F	inactive	–
NC(=O)C(F)(F)C(F)(F)C(F)(F)C(F)(F)F	inactive	–
C=C(C)C(=O)OCCC(F)(F)C(F)(F)C(F)(F)C(F)(F)C(F)(C(F)(F)F)C(F)(F)F	inactive	–
O=C(O)C=C(C(F)(F)F)C(F)(F)F	inactive	–
C=CC(=O)OCC(F)(F)C(F)(F)C(F)(F)C(F)(F)COC(=O)C=C	inactive	–
COC(=O)CCC(F)(F)C(F)(F)C(F)(F)C(F)(F)F	inactive	–
O=C(O)C(F)(F)C(F)(F)C(F)(F)C(F)(F)C(F)(F)C(F)(F)C(F)(F)C(F)(F)C(F)(F)C(F)(F)C(F)(F)C(F)(F)C(F)(F)F	inactive	–
FC(F)(F)C(F)(F)C(F)(F)C(F)(F)CCI	inactive	–
CCO[Si](CCC(F)(F)C(F)(F)C(F)(F)C(F)(F)C(F)(F)C(F)(F)F)(OCC)OCC	inactive	–
FC(F)(F)C(F)(F)CNCC(F)(F)C(F)(F)F	inactive	–
O=C(O)C(F)(F)C(F)(F)C(F)F	inactive	–

Source: PubChem BioAssay (EPA / NIEHS)
